Measured values taken from PubChem BioAssay AID1159580 (chemical genetic matrix, 2015).
Where “and” joins values, the source holds several entries; their conditions need not be identical. Equal values may be shown once. The whole screen tested about 5,500 compounds, of which about 2,000 (36%) were called active. Roughly 18% stayed inconclusive and do not appear here. No stated cut-off is given here; in the data, active means normalized growth mostly below about 0.91 (no sharp cut-off); inconclusive means no clear call, values can overlap the other calls; inactive means mostly above about 0.92. This is one part of the list.

Assay: chemical genetic growth profiling, strain panel (AID 1159580);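 further: tested at 20 µM; growth read once vehicle control cultures reached saturation at 30 °C; 1 = growth at the plate median or of vehicle wells; lower values mean less growth of the strain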
Settings: S. cerevisiae deletion strains, growth OD

Measured: normalized growth

COC(=O)C[C@H]1C(C)(C)C(=O)[C@@H]2CC3=C(CC[C@]4(C)C3=CC(=O)O[C@H]4c3ccoc3)[C@@]1(C)C2=O
inactive: locus YAL021C, strain ccr4, hits give low values 1.02 | locus YAL026C, strain drs2, hits give low values 0.985 | locus YAL030W, strain snc1, hits give low values 0.979 | locus YBL061C, strain skt5, hits give low values 0.986 | locus YBR009C, strain hhf1, hits give low values 0.983 | locus YBR021W, strain FUR4, hits give low values 0.992 | locus YBR023C, strain chs3, hits give low values 0.976 | locus YBR171W, strain sec66, hits give low values 0.947 | locus YBR229C, strain ROT2, hits give low values 1 | locus YBR231C, strain swc5, hits give low values 0.968 | locus YBR279W, strain paf1, hits give low values 0.988 | locus YCL011C, strain gbp2, hits give low values 0.953 | locus YCL016C, strain dcc1, hits give low values 0.993 | locus YCL029C, strain bik1, hits give low values 1.02 | locus YCL061C, strain MRC1, hits give low values 1 | locus YCL069W, strain vba3, hits give low values 0.958 | locus YCR088W, strain abp1, hits give low values 0.96 | locus YDL005C, strain med2, hits give low values 0.966 | locus YDL035C, strain GPR1, hits give low values 0.996 | locus YDL040C, strain nat1, hits give low values 0.966 | locus YDL074C, strain BRE1, hits give low values 1 | locus YDL101C, strain DUN1, hits give low values 1 | locus YDL134C, strain PPH21, hits give low values 1 | locus YDL185W, strain tfp1, hits give low values 1.01 | locus YDL192W, strain arf1, hits give low values 1.02 | locus YDR001C, strain nth1, hits give low values 0.979 | locus YDR069C, strain doa4, hits give low values 0.961 | locus YDR101C, strain arx1, hits give low values 1.01 | locus YDR137W, strain rgp1, hits give low values 1 | locus YDR159W, strain sac3, hits give low values 0.962 | locus YDR162C, strain NBP2, hits give low values 1.01 | locus YDR195W, strain ref2 0.956 | locus YDR297W, strain sur2, hits give low values 0.977 | locus YDR318W, strain mcm21, hits give low values 1.02 | locus YDR334W, strain swr1, hits give low values 0.961 | locus YDR335W, strain msn5, hits give low values 0.968 | locus YDR388W, hits give low values 1.01 | locus YDR392W, strain spt3, hits give low values 0.96 | locus YDR502C, strain sam2, hits give low values 1 | locus YEL003W, strain gim4, hits give low values 0.973 | locus YEL037C, strain rad23, hits give low values 0.962 | locus YEL061C, strain CIN8 (second series), hits give low values 0.958 | locus YEL061C, strain CIN8, hits give low values 0.999 | locus YER015W, strain faa2, hits give low values 0.985 | locus YER016W, strain bim1, hits give low values 0.971 | locus YER110C, hits give low values 1.02 | locus YER111C, strain swi4, hits give low values 0.953 | locus YER155C, strain BEM2 (second series), hits give low values 0.988 | locus YER155C, strain BEM2, hits give low values 1 | locus YER167W, strain BCK2, hits give low values 1.01 | locus YFR010W, strain ubp6, hits give low values 0.961 | locus YGL078C, strain dbp3, hits give low values 1.03 | locus YGL086W, strain mad1, hits give low values 1 | locus YGL167C, strain pmr1, hits give low values 0.988 | locus YGL173C, strain kem1, hits give low values 0.975 | locus YGL227W, strain vid30, hits give low values 0.976 | locus YGL240W, strain doc1, hits give low values 0.954 | locus YGL248W, strain PDE1, hits give low values 1.01 | locus YGL253W, strain hxk2, hits give low values 0.951 | locus YGR135W, strain pre9, hits give low values 1.01 | locus YGR229C, strain SMI1, hits give low values 1.01 | locus YGR252W, strain gcn5, hits give low values 1 | locus YHR013C, strain ard1, hits give low values 0.981 | locus YHR027C, strain rpn1, hits give low values 0.994 | locus YHR030C, strain SLT2, hits give low values 0.985 | locus YHR079C, strain IRE1 (second series), hits give low values 1.02 | locus YHR079C, strain IRE1, hits give low values 0.974 | locus YHR094C, strain hxt1, hits give low values 1.01 | locus YHR129C, strain ARP1, hits give low values 0.998 | locus YHR142W, strain chs7, hits give low values 0.965 | locus YHR200W, strain rpn10, hits give low values 0.996 | locus YIL066C, strain RNR3, hits give low values 0.999 | locus YIL073C, strain SPO22, hits give low values 1.09 | locus YIL125W, strain kgd1, hits give low values 1.01 | locus YIR030C, strain dcg1, hits give low values 1.02 | locus YJL092W, strain hpr5, hits give low values 0.964 | locus YJL095W, strain BCK1 (second series), hits give low values 0.99 | locus YJL095W, strain BCK1, hits give low values 1.01 and 0.983 | locus YJL115W, strain asf1, hits give low values 0.97 | locus YJL129C, strain trk1, hits give low values 0.959 | locus YJL134W, strain LCB3, hits give low values 1 | locus YJL154C, strain vps35, hits give low values 0.966 | locus YJL164C, strain tpk1, hits give low values 0.994 | locus YJL166W, strain qcr8, hits give low values 0.973
